Assay results taken from PubChem BioAssay AID720518 (National Center for Advancing Translational Sciences (NCATS), 2013).
Results filed as inconclusive are left out. Unmarked numbers belong to inactive results. Calls come from the whole dose curve.

test: qHTS for Inhibitors of Cell Surface uPA Generation: Wild-type Protective Antigen (WT-PrAg) Counterscreen for Cherry-picked Compounds; conditions: cells, WT protective antigen toxicity counterscreen; series mostly up to 115 µM; activity (protection): at the top concentration; note: 0% is about no effect

SMILES	activity (protection) [%]
O=C(NCCCN1CCCC1=O)c1cccc(Oc2ccccc2)c1	0.0118
Cc1ccc(NC(=O)CSc2nncn2N)cc1C	2.11
O=C(/C=C/c1cccc(F)c1)Nc1cc(S(=O)(=O)N2CCOCC2)ccc1Cl	-1.99
Nc1nc2ccc(Br)cc2o1	-1.4
